The values below come from PubChem BioAssay (Tox21).

A number with no mark means an inactive call. Inconclusive results are not listed. The source made the active and inactive calls. Unless noted, calls come from the whole dose curve; as a rule, active = well fitted curve in the direction sought with a large enough effect in the repeat runs; inconclusive = weak or mixed curves; inactive = no such curve, though single readings can be large; an effect the other way counts as inactive or inconclusive.

A short description of test [1]: qHTS assay to identify small molecule antagonists of the androgen receptor (AR) signaling pathway using the MDA cell line in the presence of 0.5 nM R1881 - cell viability counter screen (AID 1259242). Note: nearly all actives have a fitted effect of over 45% in size. In short, it runs like this: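 MDA-kb2 cells (human breast carcinoma, stably carrying MMTV-luciferase reporter) were exposed to compounds with 0.5 nM R1881 (final) for 16 hr at 37C, 0% CO2; viability then read as live-cell protease fluorescence (CellTiter-Fluor, 30 min) in the same wells.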

Test [2] concerns the target Androgen receptor (Homo sapiens) (UniProt P10275). Description: qHTS assay to identify small molecule antagonists of the androgen receptor (AR) signaling pathway using the MDA cell line in the presence of 0.5 nM R1881 (AID 1259243). Note: nearly all actives have a fitted effect of over 50% in size. Note: potency is the fitted concentration of half-maximal effect. In a few lines:
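MDA-kb2 human breast carcinoma cells carrying an MMTV-luciferase reporter (AR- and GR-responsive) were plated, rested 5 hr at 37C, dosed with compounds, then stimulated with 0.5 nM R1881 (final) for 16 hr; luminescence was read after ONE-Glo.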

For test [3], the target named is Estrogen receptor (Homo sapiens) (UniProt P03372). Description: qHTS assay to identify small molecule antagonists of the estrogen receptor alpha (ER-alpha) signaling pathway using the BG1 cell line in the presence of 0.1 nM 17-beta-estradiol (AID 1259244). Note: nearly all actives have a fitted effect of over 50% in size. Note: potency is the fitted concentration of half-maximal effect. In a few lines:
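VM7Luc4E2 cells (endogenous full-length ER-alpha, stable 4xERE-luciferase) were grown 5 days in phenol red-free medium with charcoal-stripped FBS, then exposed 22 h at 37C to compounds plus 0.1 nM (final) 17beta-estradiol; ONE-Glo luminescence read-out.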

The nature of test [4]: qHTS assay to identify small molecule HDAC inhibitors (AID 1259364). Note: top concentration of the series differs between compounds; nearly all actives have a fitted effect of over 45% in size. In a few lines:
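Wild-type HCT-116 cells were plated overnight, exposed to compounds for 2 h at 37 °C, then given HDAC-Glo class I/II luminogenic reagent for 30 min at room temperature before luminescence was read.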

Test [5] in a line: qHTS assay to identify small molecule HDAC inhibitors - cell viability counter screen (AID 1259365). Note: series mostly up to about 92 µM; nearly all actives have a fitted effect of over 50% in size. In a few lines:
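To flag cytotoxic hits, 1,500 wild-type HCT-116 cells per well, plated the day before, receive test compounds for 2hr at 37 C before CellTiter-Glo reagent and a luminescence read.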

Test [6] is described as follows: qHTS assay to identify small molecule agonists of the sonic hedgehog signaling (Shh) pathway - cell viability counter screen (AID 1259366). Note: nearly all actives have a fitted effect of over 50% in size. In a few lines:
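Fluorescence from CellTiter-Fluor reports live cells in this counter screen. NIH/3T3-derived Gli1-Luc reporter cells receive test compounds for 24hr at 37C; reagent goes in at 23hr.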

Test [7] can be described thus: qHTS assay to identify small molecule antagonists of the sonic hedgehog signaling (Shh) pathway - cell viability counter screen (AID 1259367). Note: nearly all actives have a fitted effect of over 55% in size. In a few lines: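 After a 4 hr settling period, 3T3 Gli1-Luc cells were treated with DMSO-dissolved chemicals and conditioned medium, kept 24 hr at 37C in 5% CO2, and assayed for viability by CellTiter-Fluor fluorescence following 1 hr reagent incubation.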

Test [8] can be described thus: qHTS assay to identify small molecule agonists of the sonic hedgehog signaling (Shh) pathway (AID 1259368; calls by dose curve; note: series mostly up to about 92 µM; nearly all actives have a fitted effect of over 15% in size). In short, it runs like this:
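NIH/3T3-derived 3T3Gli1-Luc cells carrying a stably integrated Gli1 response element–firefly luciferase reporter were plated, left 4 hr at 37 C, then given compounds in DMSO for 24 hr. Luminescence was read 30 min after adding luciferase reagent.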

Test [9] can be described thus: qHTS assay to identify small molecule antagonists of the sonic hedgehog signaling (Shh) pathway (AID 1259369; calls by dose curve; note: nearly all actives have a fitted effect of over 45% in size). In short, it runs like this: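 NIH/3T3-derived 3T3Gli1-Luc cells with stably integrated Gli1-Luc reporter were preincubated 4hr at 37 C, then given compounds in DMSO plus Shh conditioned medium and incubated 24hr. Firefly luciferase luminescence read after 30min reagent at room temperature.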

The nature of test [10]: qHTS assay to identify small molecule phospholipidosis (PLD) inducers (AID 1259344; active = well fitted curve in the direction sought with a large enough effect; an effect the other way counts as inactive or inconclusive). In a few lines:
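HepG2 cells grown on collagen I take up LipidTOX Red while exposed to compound for 24 h; after fixation they are imaged at 20x and pit metrics are extracted.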

Estrogen receptor (Homo sapiens), sequence (P03372 whole entry, looked up): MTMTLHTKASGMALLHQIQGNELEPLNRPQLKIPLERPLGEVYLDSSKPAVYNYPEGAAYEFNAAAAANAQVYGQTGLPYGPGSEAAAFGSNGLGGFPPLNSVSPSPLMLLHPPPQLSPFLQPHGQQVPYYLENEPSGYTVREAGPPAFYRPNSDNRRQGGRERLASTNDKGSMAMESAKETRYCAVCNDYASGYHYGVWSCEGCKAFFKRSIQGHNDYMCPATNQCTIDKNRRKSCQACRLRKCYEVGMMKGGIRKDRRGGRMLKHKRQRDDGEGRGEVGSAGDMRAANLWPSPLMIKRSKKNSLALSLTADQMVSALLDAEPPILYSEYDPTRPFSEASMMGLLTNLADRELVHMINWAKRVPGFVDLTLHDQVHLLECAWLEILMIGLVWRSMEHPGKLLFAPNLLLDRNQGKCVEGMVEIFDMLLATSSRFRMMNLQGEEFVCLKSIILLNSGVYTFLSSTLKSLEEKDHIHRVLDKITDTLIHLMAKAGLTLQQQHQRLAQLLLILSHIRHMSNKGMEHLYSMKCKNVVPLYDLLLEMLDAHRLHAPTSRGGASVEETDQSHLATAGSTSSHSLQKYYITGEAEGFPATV
Androgen receptor (Homo sapiens), sequence (P10275 whole entry, looked up): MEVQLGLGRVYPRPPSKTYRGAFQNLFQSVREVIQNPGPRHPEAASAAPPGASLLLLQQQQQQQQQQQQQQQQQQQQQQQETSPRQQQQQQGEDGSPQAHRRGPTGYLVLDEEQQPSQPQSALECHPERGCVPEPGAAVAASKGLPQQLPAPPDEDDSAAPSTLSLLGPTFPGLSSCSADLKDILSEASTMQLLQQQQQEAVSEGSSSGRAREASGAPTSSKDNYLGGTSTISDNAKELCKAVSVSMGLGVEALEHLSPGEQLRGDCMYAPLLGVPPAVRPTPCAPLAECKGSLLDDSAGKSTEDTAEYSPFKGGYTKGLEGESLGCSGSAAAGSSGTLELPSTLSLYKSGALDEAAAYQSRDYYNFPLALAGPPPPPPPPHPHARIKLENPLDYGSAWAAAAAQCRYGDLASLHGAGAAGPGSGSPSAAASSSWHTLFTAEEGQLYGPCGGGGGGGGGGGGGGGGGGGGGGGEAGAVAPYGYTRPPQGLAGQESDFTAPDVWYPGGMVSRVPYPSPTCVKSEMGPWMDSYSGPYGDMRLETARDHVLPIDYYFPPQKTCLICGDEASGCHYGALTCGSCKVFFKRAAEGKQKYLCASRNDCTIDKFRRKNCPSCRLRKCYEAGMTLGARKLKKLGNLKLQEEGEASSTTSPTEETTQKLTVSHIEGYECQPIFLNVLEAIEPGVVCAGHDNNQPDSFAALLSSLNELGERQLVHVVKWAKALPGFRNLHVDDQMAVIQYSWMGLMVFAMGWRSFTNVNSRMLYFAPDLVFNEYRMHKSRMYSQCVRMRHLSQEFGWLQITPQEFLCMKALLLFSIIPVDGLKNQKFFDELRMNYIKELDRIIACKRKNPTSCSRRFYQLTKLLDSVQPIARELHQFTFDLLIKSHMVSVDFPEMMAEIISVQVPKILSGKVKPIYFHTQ

On to `CC(C)c1ccc2cc(C(C)C)ccc2c1`, for which the outcome in test [1], in test [5] and in test [8] was inactive. Also, the Potency entry in [2], in [3], in test [4], in test [6], in test [7] and in test [9] was “inactive” each time.
As to `CN(CCOc1ccc(NS(C)(=O)=O)cc1)CCc1ccc(NS(C)(=O)=O)cc1`, the outcome in test [1], in test [10], in [5] and in [8] was inactive. Moreover, the Potency result in test [3], in test [4], in [6], in test [7] and in test [9] was “inactive” throughout.
Turning to `O=C(O)Cc1cn(-c2ccccc2)nc1-c1ccc(Cl)cc1`, the outcome in [1], in test [10], in test [5] and in test [8] was inactive. The Potency result in test [3], in [4], in [6], in [7] and in test [9] was “inactive” throughout.
Regarding `CN(C)C(=O)CNC(=O)Cc1ccccc1`, the outcome in [1], in test [10], in test [5] and in test [8] was inactive. Also, the Potency entry in test [3], in [4], in [6], in test [7] and in test [9] was “inactive” in each case.
Turning to `C[C@@H](O)[C@H]1C(=O)N2C(C(=O)O)=C(SCCN=CN)C[C@H]12`, the result in [1], in test [10], in [5] and in test [8] was inactive. Further, the Potency result in test [3], in test [4], in [6], in [7] and in [9] was “inactive” in each case.
As for `Nc1ccc2cc(S(=O)(=O)O)cc(O)c2c1`, the outcome in test [1] and in [5] was inactive. The Potency result in [2], in [3], in test [4], in [6], in [7] and in test [9] was “inactive” each time.
As to `C=COCCOCCOCCOC=C`, the result in test [1], in [5] and in [8] was inactive. For the same compound, the Potency entry in [2], in test [4], in [6], in test [7] and in test [9] was “inactive” throughout.
`CCCCOC(=O)c1ccccc1`: the outcome in [1], in test [5] and in [8] was inactive. For the same compound, the Potency result in [2], in test [3], in test [4], in test [6], in test [7] and in test [9] was “inactive” throughout.
`CCN(CC)CC(=O)Nc1c(C)cccc1C`: the outcome in [1], in test [10], in [5] and in test [8] was inactive. The Potency entry in test [2], in [4], in test [6], in test [7] and in [9] was “inactive” each time.
Consider `Cc1cccc(OCC(O)CNC(C)(C)C)c1C` (centres undefined), for which the outcome in test [1], in [5] and in [8] was inactive. The Potency result in test [2], in test [4], in test [6], in test [7] and in test [9] was “inactive” throughout.
Turning to `O=C1O[C@@H]2[C@@H](O)[C@H](O)O[C@@H]2[C@H]1O`, the outcome in test [1], in [10] and in [5] was inactive. Also, the Potency entry in [3], in test [4], in test [6] and in test [7] was “inactive” throughout.
Consider `CC[C@H](C)C(=O)O[C@H]1C[C@H](O)C=C2C=C[C@H](C)[C@H](CC[C@@H](O)C[C@@H](O)CC(=O)O)[C@H]21`, for which the result in test [1], in test [10], in test [5] and in test [8] was inactive. The Potency entry in test [3], in test [4], in test [6], in test [7] and in test [9] was “inactive” each time.
Consider `O=C(O)Cc1ccc(Cl)cc1Cl`, for which the result in test [1], in test [5] and in test [8] was inactive. For the same compound, the Potency result in test [2], in test [3], in test [4], in test [6] and in test [7] was “inactive” each time.
Consider `COc1nccnc1NS(=O)(=O)c1ccc(N)cc1`, for which the result in test [1], in test [10], in [5] and in test [8] was inactive. The Potency entry in test [2], in test [4], in test [6], in [7] and in test [9] was “inactive” in each case.
With `O=C(OCC(COC(=O)c1cccnc1)(COC(=O)c1cccnc1)COC(=O)c1cccnc1)c1cccnc1`, the outcome in test [1], in test [10], in test [5] and in test [8] was inactive. Further, the Potency entry in test [2], in test [3], in [4], in [6], in test [7] and in [9] was “inactive” each time.
On to `O=C(O)CCSSCCC(=O)O`, for which the result in test [1], in test [5] and in test [8] was inactive. Further, the Potency entry in [2], in [3], in test [4], in test [6], in test [7] and in [9] was “inactive” in each case.
Regarding `CN1C(C)(C)CCCC1(C)C`, the result in test [1], in test [10], in test [5] and in test [8] was inactive. The Potency entry in test [3], in test [4], in [6], in test [7] and in test [9] was “inactive” in each case.
`COP(=O)(OC)OC(c1ccc(Cl)cc1)P(=O)(OC)OC` (centres undefined): the result in test [1], in test [10], in test [5] and in test [8] was inactive. The Potency result in test [3], in [4], in test [6] and in [7] was “inactive” in each case.
Consider `COc1cc(C(=S)N2CCOCC2)cc(OC)c1OC`, for which the outcome in [1], in test [10], in [5] and in test [8] was inactive. In addition, the Potency entry in test [3], in [4], in test [6], in [7] and in [9] was “inactive” throughout.
As for `CC(C)NCC(O)COc1cccc2[nH]ccc12` (centres undefined), the result in [1], in test [10], in test [5] and in test [8] was inactive. Besides, the Potency result in test [2], in test [4], in test [6], in test [7] and in test [9] was “inactive” each time.
With `COc1ccc(-c2cc(=O)c3c(O)cc(O[C@@H]4O[C@H](CO[C@@H]5O[C@@H](C)[C@H](O)[C@@H](O)[C@H]5O)[C@@H](O)[C@H](O)[C@H]4O)cc3o2)cc1O`, the result in [1], in test [10], in [5] and in test [8] was inactive. Moreover, the Potency entry in [3], in test [4], in test [6], in test [7] and in test [9] was “inactive” each time.
In the case of `C=C(C)C(=O)OCCN(CC)CC`, the outcome in [1], in test [5] and in [8] was inactive. Also, the Potency result in test [2], in [4], in test [6], in test [7] and in [9] was “inactive” in each case.
Turning to `O=C(Nc1ccc(Cl)c(Cl)c1)C1CC1`, the result in [1], in test [10] and in test [5] was inactive. Besides, the Potency was 5.96 µM (active) in [2] and 26.6 µM (active) in [3]. Moreover, the Potency entry in test [4], in test [6], in [7] and in test [9] was “inactive” each time.
Consider `CC(=O)NCc1c(I)c(NC(C)=O)c(I)c(C(=O)O)c1I`, for which the outcome in test [1], in test [10], in [5] and in test [8] was inactive. Moreover, the Potency result in test [3], in test [4], in test [6], in test [7] and in test [9] was “inactive” in each case.
